A selection: hits, their analogues and other compounds. The true share with any hit is near 3.5%.
MITF inh – MITF inhibitors, primary screen, biochemical, AlphaScreen, human; inhibition, % at 2.6 µM; 650,000 compounds, 0.91% hits; AlphaScreen MITF homodimerization, bead proximity signal; in the data active = inhibition above about 50%;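 note: 0% = vehicle wells with protein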
TEAD-YAP inh – TEAD-YAP interaction inhibition, primary screen, TEAD-YAP interaction inhibitor project, luminescence, HEK-TIYL cells; TEAD-Gal4/YAP UAS-luciferase luminescence; 640,000 compounds, 1.4% hits; AID 1259422, 2018; inhibition, % at 9.12 µM; in the data active = inhibition above about 32%;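 note: 0% = median of test compound wells and 100% = reference inhibitor wells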
GPR151 ag – activators of human GPR151, primary screen, cell-based, PathHunter beta-arrestin, luminescence. PathHunter beta-arrestin GPR151 cells. activation, % at 11.2 µM. 650,000 compounds, 1% hits. AID 1508602, 2020; in the data active = activation above about 4.9%;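 note: 0% = median of compound wells and 100% = cells with positive control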
FBW7 activator – FBW7 E3 ligase activators, primary screen, biochemical, AlphaScreen, human | F-box/WD repeat-containing protein 7 (Homo sapiens), Q969H0 | AlphaScreen FBW7–phospho-cyclin E peptide binding, activator screen | normalized activity (activation), % at 26.1 µM | 650,000 compounds, 0.13% hits; in the data active = normalized activity above about 1.9%;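 note: purified mutant Fbw7 with reduced substrate affinity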
GPR151 confirm – GPR151 activators, triplicate retest, confirmation, cell-based, PathHunter beta-arrestin, luminescence. shares compounds with GPR151 ag. GPR151 PathHunter beta-arrestin cells, 90 min; % of EA-reagent control over plate median. activation, % at 11.2 µM. 6,700 tested, under 10 active. AID 1508609, 2020;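 active = mean percent activation across replicates above the confirmation screen cutoff of 4.91%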
GPR119 counter – GPR119 activators in beta-arrestin cells, counter-screen for GPR151 activator project, cell-based, PathHunter beta-arrestin, luminescence, triplicate; AID 1508611, 2020; activation, % at 11.2 µM; 90 min; 0 = compound-well median, 100 = enzyme-acceptor control; 6,700 compounds, 0.3% hits; shares compounds with GPR151 ag;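 active = mean percent activation in the counterscreen above 29.09%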;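 note: counterscreen on off-target GPR119 to flag nonselective hits from the GPR151 activator screen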
Target sequence (Q8TDV5 whole entry, looked up): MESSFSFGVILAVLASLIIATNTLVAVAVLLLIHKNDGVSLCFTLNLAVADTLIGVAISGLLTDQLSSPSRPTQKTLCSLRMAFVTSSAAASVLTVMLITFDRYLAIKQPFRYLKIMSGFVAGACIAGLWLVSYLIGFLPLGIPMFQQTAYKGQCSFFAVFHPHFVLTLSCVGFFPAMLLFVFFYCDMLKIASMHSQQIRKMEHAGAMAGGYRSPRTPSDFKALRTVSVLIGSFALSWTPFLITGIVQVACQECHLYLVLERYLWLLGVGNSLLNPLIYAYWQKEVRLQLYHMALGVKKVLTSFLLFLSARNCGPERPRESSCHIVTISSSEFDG
Numbers without * were called inactive; / = no result shown; ! = a repeat was not active.

SMILES | MITF inh | TEAD-YAP inh | GPR151 ag | FBW7 activator | GPR151 confirm | GPR119 counter
C/C(=N/NC(=O)c1cccc(Cl)c1)c1ccc([N+](=O)[O-])o1 | 14.6 | -43.2 | 5.7* | 0.1 | -0.1 | 2.8
COC(=O)C(Sc1cc2c(cc1O)OCO2)(C(F)(F)F)C(F)(F)F | 4.6 | 2.6 | 5.3* | -0.3 | 0.0 | 1.0
COCCN1Cc2cc3cc(C)ccc3nc2OCC1=O | 14.3 | -1.8 | 7.2* | 0.1 | 0.5 | -4.3
CCNc1nc(NCC)n2c(SCC(=O)Nc3ccccc3C)nnc2n1 | -14.5 | 3.0 | 6.8* | 0.0 | -0.1 | 0.9
O=C(Nc1ccc(N2CCOCC2)cc1)c1csc(Nc2ccc(C(F)(F)F)cc2)n1 | -3.5 | -33.1 | 0.8 | 0.2 | / | /
CCc1ccc(-n2c(C)nc3cc(C(=O)NCCc4ccc(OC)c(OC)c4)ccc32)cc1 | -4.8 | 8.5 | 5.1* | 0.0 | -0.6 | -9.8
CC1(C)CC2(CCO1)OC(=O)CC2C(=O)NCc1ccccc1 (stereo not drawn) | -10.3 | -5.4 | 5.6* | 0.1 | 0.0 | 6.5
O=C(c1ccc(OCCN2CCCCC2)cc1)c1c(-c2ccc(O)cc2)sc2cc(O)ccc12 | -11.1 | -11.9 | 5.0*! | -0.2 | -0.5 | -10.4
CCCC1=NN2C(=N)/C(=C/c3ccc(-c4ccc(C(=O)OCC)cc4)o3)C(=O)N=C2S1 | 3.5 | -0.1 | 5.2* | -0.1 | 1.0 | 18.6
O=C(O)/C=C/C(=O)N(Cc1ccccc1)Cc1ccccc1 | -5.3 | 3.5 | 5.3* | -0.1 | 0.6 | 8.4
O=C(Nc1ccc2c(c1)CN(C(=O)Cn1c(=O)oc3ccccc31)CC2)C1CCCO1 (stereo not drawn) | 12.7 | -2.1 | 6.8* | 0.1 | -0.9 | -7.1
c1coc(-c2ncc3ccccn23)c1 | 17.6 | -14.9 | 0.4 | -0.9 | / | /
C=CCOC(=O)CCN1C(=O)c2ccccc2C1=O | 3.7 | -4.0 | 19.8* | 0.0 | -0.6 | -10.4
O=C(CN1CCN(Cc2ccccc2)CC1)NCC1COc2ccccc2O1 (stereo not drawn) | -8.2 | 4.0 | 9.2* | -0.1 | -0.4 | -8.2
O=C(N1CCCCC1)C12CC3CC(C1)CC(c1ccc([N+](=O)[O-])cc1)(C3)C2 | -0.3 | -1.0 | 6.8* | 0.1 | -0.4 | -9.1
FC(F)(F)c1cc(-c2cnn3c(NC4CCCNC4)ccnc23)cc(C(F)(F)F)c1 (stereo not drawn) | -15.8 | 2.3 | 2.0 | 0.2 | / | /
CCC(=O)N1CCc2cc(-c3nc(N)sc3C)ccc21 | 14.1 | 10.2 | -2.0 | 0.0 | / | /
Fc1cncc(-c2ccnc(Nc3ccc(-n4cnc(N5CCOCC5)n4)cc3)n2)c1 | 7.4 | -11.8 | -1.2 | 0.6 | / | /
COc1ccc(C2C(=O)N(C3CCCCCC3)CC(=O)N2C2CCCCCCC2)cc1 (stereo not drawn) | 3.5 | 2.6 | 1.0 | 0.3 | / | /
Cc1cc(C)nc(SCc2cc(=O)c(OC(=O)c3cc(Br)ccc3Cl)co2)n1 | 17.0 | -9.7 | -1.0 | -0.1 | / | /
CC1(C)CC(=O)C2=C(C1)N(c1ccccc1)C(=O)CC2c1ccccc1 (stereo not drawn) | 13.2 | 1.9 | 6.8* | 0.0 | -0.2 | -7.3
CC(C)c1ccc(/C=C2\CC/C(=C\C=N\N(C)C)C2=O)cc1 | -12.8 | -5.8 | -0.7 | 0.0 | / | /
COc1ccc(C)cc1S(=O)(=O)N1CCCC(C(N)=O)C1 (stereo not drawn) | 6.3 | 1.2 | 0.1 | 0.0 | / | /
CC(NC(=O)c1ccccc1OCC(=O)NC12CC3CC(CC(C3)C1)C2)c1ccccc1 (stereo not drawn) | 16.8 | 8.2 | 0.4 | 0.1 | / | /
CNC(=O)/C(C#N)=C/c1ccc(-c2ccc(Br)cc2)o1 | 3.7 | -62.0 | -1.4 | 0.1 | / | /
SMILES | MITF inh | TEAD-YAP inh | GPR151 ag | FBW7 activator | GPR151 confirm | GPR119 counter
C/C(=N/O)c1ccc(NC2=C(N3CCCC3)C(=O)c3ccccc3C2=O)cc1 | -2.0 | 8.9 | 5.9* | -0.5 | 0.1 | 4.4
O=C1CSC(=O)N1C1CCCCC1NC(=O)C1(c2cccs2)CCCC1 (stereo not drawn) | -0.9 | 2.7 | 5.5* | -0.1 | -0.9 | -7.6
CC(C)c1ncn(-c2ccc(Nc3nccc(-c4cccc(N5CCOCC5)c4)n3)cc2)n1 | 14.2 | -2.3 | 0.2 | 0.1 | / | /
O=C(Nc1ccc(N2CCC(NCCN3CCNC3=O)CC2)cc1)C1CCCC1 | 1.3 | -12.9 | 6.3* | 0.1 | 0.5 | 0.4
Cc1ccccc1N1C(=O)/C(=C/c2ccc(-c3ccc([N+](=O)[O-])cc3)o2)C=C1c1ccccc1 | 8.0 | -5.2 | -1.0 | -0.1 | / | /
CC(C)N1C(=O)CCNc2ccccc21 | 0.7 | 5.5 | 0.2 | 0.3 | / | /
COc1ccc(C(=O)Nc2cc(Cl)ccc2C(=O)O)cc1 | 15.5 | 5.9 | -1.4 | 0.1 | / | /
CC1(C)CC(=O)c2sc(NC(=O)COc3ccc(Cl)cc3)nc2C1 | 4.0 | 8.1 | 6.4* | -0.1 | 0.1 | 2.9
O=C(Nc1ccccc1C(=O)N(Cc1ccccc1)Cc1ccccc1)c1ccco1 | 2.5 | 4.2 | 0.1 | -0.4 | / | /
CCCCCNS(=O)(=O)c1ccc2ccccc2c1 | 8.1 | 7.0 | 0.8 | -0.1 | / | /
C/C(=N\NC(=O)Cc1cccs1)c1ccccc1O | 15.9 | -17.1 | -0.6 | -0.2 | / | /
O=C(NC(=O)c1ccccc1)c1ccccc1 | 11.9 | 3.4 | -1.1 | -0.1 | / | /
O=c1c2ccccc2ncn1Cc1c(F)cccc1F | -2.5 | 0.9 | 4.9* | -0.1 | -1.1 | -15.3
CC1(C)CC(=O)C2=C(C1)OC(c1ccc(Cl)cc1Cl)C(C#N)=C2N (stereo not drawn) | -3.8 | 8.3 | 10.4* | 0.2 | 0.9 | 11.1
CN(C)CCNC(=S)Nc1ccc(F)cc1 | -24.3 | 4.9 | -0.5 | 0.0 | / | /
Cc1csc(NC(=O)C2CCC(C)(C(=O)O)C2(C)C)n1 (stereo not drawn) | 1.9 | -2.0 | 7.3* | -0.1 | -0.7 | -10.5
CN1CCCN(Cc2ccc(Cl)c(Cl)c2)CC1 | 31.9 | 8.8 | 0.4 | -0.3 | / | /
COc1ccc(-c2nnc(SCC(=O)N3c4ccccc4CC3C)o2)cc1 (stereo not drawn) | 3.8 | -9.6 | 5.8* | 0.0 | 1.2 | 13.4
CN(Cc1ccco1)C(=O)C(=O)Nc1ccc2nc3n(c(=O)c2c1)CCCCC3 | -3.4 | -7.0 | -0.8 | -0.2 | / | /

High-throughput results: PubChem BioAssay, The Scripps Research Institute Molecular Screening Center
